DT40 TDP1 CPT – growth inhibition of DT40 Tdp1-/-;hTDP1 cells with camptothecin (screen for TDP1 inhibitors). AID 686979. chicken DT40 Tdp1-/-;hTDP1 cells + 20 nM CPT, ATP luminescence, 48 h. 12% of 420,000 active. Potency, µM (doses to about 46.2 µM), for the others: top-dose activity change, negative = growth inhibition, actives largely listed as inhibitors; note: nearly all actives have a fitted effect of over 55% in size
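Cell growth measured by CellTiter-Glo luminescence after a minimum 48 h, 37 C compound exposure with 20 nM CPT in Tdp1-knockout DT40 cells stably expressing hTDP1, seeded 400/well; qHTS titration format.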
Gal4-VP16 FLuc – counter-screen for ROR gamma inhibitors: Gal4-VP16 reporter | 3.5% of 310,000 active | Drosophila S2 Gal4-VP16 UAS-luciferase, luminescence, 20 h | Potency, µM (doses to about 53.6 µM), inactives show at the highest dose activity, negative = inhibition, actives largely listed as inhibitors;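 note: Gal4-VP16 expression switched on by copper sulfate through the metallothionein promoter; nearly all actives have a fitted effect of over 50% in size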
TDP1 cell noCPT – qHTS for Inhibitors of human tyrosyl-DNA phosphodiesterase 1 (TDP1): qHTS in cells in absence of CPT; 15% of 420,000 active; AID 686978, 2013; Potency, µM (highest dose often 46.2 µM), for inactives: at the highest dose activity change, negative = growth inhibition, most hits filed as inhibitors; DT40 Tdp1-/- hTDP1 cells, no CPT, ATP luminescence, 48 h; note: nearly all actives have a fitted effect of over 55% in size
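No-CPT arm: Tdp1-/-;hTDP1 DT40 cells (400/well) plus compounds, incubated ≥48 hr at 37 °C. Readout CellTiter-Glo luminescence.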
RORg inh – ROR gamma (mouse) transcription inhibition. P51450. Drosophila S2 Gal4-RORgamma UAS-luciferase reporter, 20 h. Potency, µM (highest dose often 53.6 µM), for the others: top-dose activity change, negative = inhibition, most hits filed as inhibitors. 5.4% of 310,000 active; note: nearly all actives have a fitted effect of over 60% in size
Target sequence (P51450 whole entry, looked up, the tested form may be a part): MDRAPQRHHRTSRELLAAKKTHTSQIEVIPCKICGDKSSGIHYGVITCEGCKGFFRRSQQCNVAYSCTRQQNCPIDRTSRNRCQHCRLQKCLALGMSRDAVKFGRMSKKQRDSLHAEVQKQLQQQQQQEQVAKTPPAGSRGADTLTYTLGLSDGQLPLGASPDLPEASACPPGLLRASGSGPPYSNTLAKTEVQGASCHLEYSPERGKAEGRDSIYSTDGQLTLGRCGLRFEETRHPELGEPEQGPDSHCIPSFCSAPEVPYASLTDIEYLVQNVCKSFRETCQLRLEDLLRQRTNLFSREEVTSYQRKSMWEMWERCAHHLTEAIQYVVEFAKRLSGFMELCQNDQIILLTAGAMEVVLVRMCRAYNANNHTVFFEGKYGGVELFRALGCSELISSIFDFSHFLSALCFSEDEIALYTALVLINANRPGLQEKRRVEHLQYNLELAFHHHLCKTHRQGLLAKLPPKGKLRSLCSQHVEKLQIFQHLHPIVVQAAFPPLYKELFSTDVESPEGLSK
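Drosophila Schneider cells stably carrying a metallothionein-driven Gal4 DBD–ROR gamma fusion and a UAS-Photinus luciferase reporter were exposed to compound for 1 hr, then induced with copper sulfate (700 uM final) for 20 hr at ambient temperature before luminescence reading.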
TDP1 block – inhibitors of human tyrosyl-DNA phosphodiesterase TDP1. Q9NUW8. recombinant TDP1, AlphaScreen DNA substrate cleavage. Potency, µM (doses to about 130 µM), for the others: top-dose activity change, negative = inhibition, hits mostly inhibitors. 0.28% of 350,000 active. AID 485290; note: nearly all actives have a fitted effect of over 40% in size
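Recombinant E. coli-expressed Tdp1 (1 nM) preincubated with compound 15 min at RT, then 5'-biotin/3'-phosphotyrosine-FITC DNA substrate (15 nM) added for 5 min. AlphaScreen beads (10 ug/ml) added, 10 min RT; tyrosine-FITC cleavage read as signal loss.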
* hit, by the source's call; [ ] = another dose, or the depositor's remark. Rows were chosen to be rich in hits. Some 19% of all compounds tested hit in one or more screens of this group. Calls come from the whole dose curve; as a rule, active = well fitted curve in the direction sought with a large enough effect; inconclusive = small, poorly fitted or top-dose-only effect, or another doubt; inactive = no such curve, though single readings can be large; an effect the other way counts as inactive or inconclusive. % is set by controls: 0 for no effect and ±100 for the full control effect; potency is the fitted concentration of half-maximal effect.

What do the screens show for `Cc1cc(C)nc(N2CCN(C(=O)c3ccc(S(=O)(=O)N4CCCCCC4)cc3)CC2)n1`?
DT40 TDP1 CPT: 26µM*; Gal4-VP16 FLuc: -3%; TDP1 cell noCPT: 16µM*; RORg inh: 10%; TDP1 block: 5%

How did COc1ccc(C(CNC(=O)c2cc3ccccc3o2)N2CCCC2)cc1 (stereo not given) do in these assays?
DT40 TDP1 CPT: inconclusive; TDP1 cell noCPT: inconclusive; TDP1 block: 1%

How did CCc1ccc(-c2cc(C(=O)NN3CCOCC3)c3ccccc3n2)cc1 do in these assays?
DT40 TDP1 CPT: 8.2µM*; Gal4-VP16 FLuc: 0%; TDP1 cell noCPT: 1.3µM*; RORg inh: -26%; TDP1 block: 4%

Results for Nc1nc(OCc2ccccc2)c2[nH]cnc2n1 ?
DT40 TDP1 CPT: -16%; TDP1 cell noCPT: -9%; TDP1 block: 11%[56.1 µM]

How did COc1cc2nc(NCCCN3CCN(C)CC3)n3nc(-c4ccccc4)nc3c2cc1OC do in these assays?
DT40 TDP1 CPT: inconclusive; Gal4-VP16 FLuc: 5%; TDP1 cell noCPT: inconclusive; RORg inh: 1%

What do the screens show for `Cc1ccccc1-c1cc(C(=O)Nc2sc(C(=O)OC(C)C)c(C)c2C#N)c2ccccc2n1`?
DT40 TDP1 CPT: 23µM*; Gal4-VP16 FLuc: inconclusive; TDP1 cell noCPT: 21µM*; RORg inh: inconclusive; TDP1 block: 12%

What do the screens show for `S=c1[nH]nc(-c2ccc3ccccc3n2)n1-c1ccc(Cl)cc1`?
DT40 TDP1 CPT: inconclusive; Gal4-VP16 FLuc: 1.4µM*; TDP1 cell noCPT: inconclusive; RORg inh: 1.1µM*; TDP1 block: 1%

What do the screens show for `CCn1c(=O)c(C(=O)NCCc2ccc(Cl)cc2)c(O)c2ccccc21`?
DT40 TDP1 CPT: inconclusive; Gal4-VP16 FLuc: -19%; TDP1 cell noCPT: inconclusive; RORg inh: inconclusive; TDP1 block: 0%

How did COc1ccc(NC(=S)Nc2ccccn2)cc1 do in these assays?
DT40 TDP1 CPT: inconclusive; Gal4-VP16 FLuc: 7.1µM*; TDP1 cell noCPT: inconclusive; RORg inh: 2.8µM*; TDP1 block: 3%

How did C[C@]12CCC(=O)C=C1[C@@H]1C[C@H]1[C@H]1[C@@H]3[C@@H]4C[C@H]4[C@@]4(CCC(=O)O4)[C@@]3(C)CC[C@@H]12 do in these assays?
Gal4-VP16 FLuc: -8%; RORg inh: 8%[10 µM]; TDP1 block: 6%

What do the screens show for `Cc1cccnc1NC(=O)c1ccc2c(c1)OCCO2`?
DT40 TDP1 CPT: 1%; TDP1 cell noCPT: -9%; TDP1 block: 1%[0.505 µM]

How did CCCCN1C(=O)C(CC(=O)NC(c2ccccc2)c2ccccc2)CC(C(=O)N(C)C)=C1C (stereo not given) do in these assays?
DT40 TDP1 CPT: -10%; TDP1 cell noCPT: 4%

How did CC1(C)N=C(N)N=C(N)N1c1cccc(C(=O)O)c1 do in these assays?
DT40 TDP1 CPT: -4%; Gal4-VP16 FLuc: -1%; TDP1 cell noCPT: -5%; RORg inh: -4%; TDP1 block: 0%

How did Cc1cccc(-n2cc(-c3ccccc3)nc2SCC(=O)Nc2ccccc2Cl)c1 do in these assays?
DT40 TDP1 CPT: inconclusive; TDP1 cell noCPT: inconclusive; TDP1 block: 4%

How did CCN(C(=O)Cn1c(=O)n(Cc2ccccc2)c(=O)c2ccccc21)c1cccc(C)c1 do in these assays?
DT40 TDP1 CPT: -11%; Gal4-VP16 FLuc: 0%; TDP1 cell noCPT: inconclusive; RORg inh: 0%; TDP1 block: 5%

How did CCOC(=O)c1ccc(NC(=O)CCNc2c(N3CCCC3)c(=O)c2=O)cc1 do in these assays?
DT40 TDP1 CPT: -20%; Gal4-VP16 FLuc: 3%; TDP1 cell noCPT: -8%; RORg inh: 1%; TDP1 block: 7%

What do the screens show for `COc1ccc(-c2cc3nc(C)c(CCC(=O)Nc4ccccc4C(C)=O)c(C)n3n2)c(OC)c1`?
DT40 TDP1 CPT: 10%; TDP1 cell noCPT: -18%; TDP1 block: -5%

How did CCOn1c(=O)c(-c2ccc(OC)c(OC)c2)[n+]([O-])c2ccccc21 do in these assays?
DT40 TDP1 CPT: inconclusive; Gal4-VP16 FLuc: -7%; TDP1 cell noCPT: inconclusive; RORg inh: 2%; TDP1 block: 5%

Results for CCOC(=O)N(C)c1c(CC)nc2c(OCc3ccc(OC(F)F)cc3)cccn12 ?
DT40 TDP1 CPT: inconclusive; TDP1 cell noCPT: 15µM*

What do the screens show for `Fc1ccc(NC(=S)N2CCn3cccc3C2c2cccnc2)cc1` (stereo not given)?
DT40 TDP1 CPT: -10%; Gal4-VP16 FLuc: 3%; TDP1 cell noCPT: -3%; RORg inh: 9%; TDP1 block: 11%

Results for O=S(=O)(c1ccccc1)N1CCN(c2nc(-c3cccs3)nc3ccccc23)CC1 ?
DT40 TDP1 CPT: 13µM*; Gal4-VP16 FLuc: inconclusive; TDP1 cell noCPT: inconclusive; RORg inh: -1%; TDP1 block: 1%

Results for Cc1ccc(C(=O)NC(=S)NNC(=O)c2ccccc2[N+](=O)[O-])cc1 ?
DT40 TDP1 CPT: 21µM*; Gal4-VP16 FLuc: 3.2µM*; TDP1 cell noCPT: inconclusive; RORg inh: 3.2µM*; TDP1 block: 10%

How did COc1ccc(Cn2c(NCC(C)C)nc3c2c(=O)n(C)c(=O)n3C)cc1 do in these assays?
DT40 TDP1 CPT: -10%; TDP1 cell noCPT: inconclusive

Results for Cc1ccc(CNc2nc3c(c(=O)n(C)c(=O)n3C)n2Cc2ccc(Cl)cc2)cc1 ?
DT40 TDP1 CPT: 1%; TDP1 cell noCPT: inconclusive

What do the screens show for `O=c1c2c3c(sc2nc(N2CCNCC2)n1-c1cccc(Cl)c1)CCCCC3`?
Gal4-VP16 FLuc: 0%; RORg inh: -5%

What do the screens show for `CCOC(=O)c1c(C)[nH]c(CCC(=O)NCc2ccccc2Cl)c1C`?
DT40 TDP1 CPT: inconclusive; TDP1 cell noCPT: 21µM*; TDP1 block: 5%

How did CC1=NC(C#N)=C(C#N)NC(C)(C)C1 do in these assays?
DT40 TDP1 CPT: 2%; Gal4-VP16 FLuc: -4%; TDP1 cell noCPT: -5%; RORg inh: 12%; TDP1 block: 3%

Results for COC(=O)c1ccc(NC(=O)C2C3C=CC(C3)C2C(=O)O)cc1 (stereo not given) ?
DT40 TDP1 CPT: -6%; Gal4-VP16 FLuc: -8%; TDP1 cell noCPT: 19%; RORg inh: 21%

Results for COc1ccc(CNC(=O)c2c(O)nc3cc(C)ccn3c2=O)cc1 ?
DT40 TDP1 CPT: 5%; TDP1 cell noCPT: -16%; TDP1 block: -6%
